{
  "source": "paper PMC7862700",
  "about": "“An all-to-all approach to the identification of sequence-specific readers for epigenetic DNA modifications on cytosine”",
  "data": [
    {"target": "T1, ERF (Homo sapiens, UniProt P50548 1-548)", "T1 sequence": "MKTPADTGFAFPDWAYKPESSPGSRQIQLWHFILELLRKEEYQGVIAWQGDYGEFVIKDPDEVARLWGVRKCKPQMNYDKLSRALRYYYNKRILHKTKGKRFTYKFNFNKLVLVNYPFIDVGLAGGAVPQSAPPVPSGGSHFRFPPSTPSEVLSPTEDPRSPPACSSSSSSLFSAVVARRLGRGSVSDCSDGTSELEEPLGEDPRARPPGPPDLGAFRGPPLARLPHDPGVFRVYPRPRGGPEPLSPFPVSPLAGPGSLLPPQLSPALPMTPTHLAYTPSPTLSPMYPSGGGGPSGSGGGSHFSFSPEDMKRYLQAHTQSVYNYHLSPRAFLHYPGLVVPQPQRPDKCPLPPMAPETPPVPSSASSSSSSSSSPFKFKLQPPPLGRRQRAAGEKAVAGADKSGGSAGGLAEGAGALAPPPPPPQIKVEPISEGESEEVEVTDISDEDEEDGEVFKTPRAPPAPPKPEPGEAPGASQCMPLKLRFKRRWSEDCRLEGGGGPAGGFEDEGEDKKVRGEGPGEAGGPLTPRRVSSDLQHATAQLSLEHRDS", "experiment": "DAPPL (digital affinity profiling via proximity ligation, sequencing); 10 mM Tris-HCl pH 7.5, 50 mM NaCl, 1 mM DTT, 4% glycerol, room temperature, 30 min; GST-TFs on glutathione beads, 16-mer random dsDNA library, 0.1% formaldehyde crosslink after washing; high values mean tight binding", "conditions": "protein: recombinant; tags: N-terminal GST; dsDNA, one strand shown", "summary_of_the_method": "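The binding signal reported is, for every hexamer, its read frequency for a factor over its read frequency for the tag-only sample. Reads came from pools of yeast-expressed, GST-fused human transcription factors on glutathione beads, barcoded with DNA and mixed with that sample, which were incubated with 200 nmole of a random double-stranded 16-mer DNA library in Tris/NaCl/DTT/glycerol buffer at room temperature for 30 min. After washing, the pools were crosslinked with 0.1% formaldehyde, proximity-ligated with BsaI/T4 ligase for 1 h at 37 °C, PCR-amplified and sequenced on an Illumina NextSeq500.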", "values": [
      {"sequence": "CTGATG", "binding signal": "1.48 fold enrichment (6-mer frequency, TF over GST control)"},
      {"sequence": "CCCGGA", "binding signal": "2.32 fold enrichment (6-mer frequency, TF over GST control)"},
      {"sequence": "TATGTG", "binding signal": "1.07 fold enrichment (6-mer frequency, TF over GST control)"},
      {"sequence": "ACCCGC", "binding signal": "1.27 fold enrichment (6-mer frequency, TF over GST control)"},
      {"sequence": "CTCACC", "binding signal": "1.33 fold enrichment (6-mer frequency, TF over GST control)"},
      {"sequence": "CCGTAT", "binding signal": "1.19 fold enrichment (6-mer frequency, TF over GST control)"},
      {"sequence": "CTCACT", "binding signal": "1.45 fold enrichment (6-mer frequency, TF over GST control)"},
      {"sequence": "TTCATC", "binding signal": "1.21 fold enrichment (6-mer frequency, TF over GST control)"},
      {"sequence": "CTAACG", "binding signal": "1.23 fold enrichment (6-mer frequency, TF over GST control)"},
      {"sequence": "CACACA", "binding signal": "1.16 fold enrichment (6-mer frequency, TF over GST control)"},
      {"sequence": "TATTGC", "binding signal": "1.31 fold enrichment (6-mer frequency, TF over GST control)"},
      {"sequence": "CGCTGC", "binding signal": "1.28 fold enrichment (6-mer frequency, TF over GST control)"},
      {"sequence": "ACTGCA", "binding signal": "1.13 fold enrichment (6-mer frequency, TF over GST control)"},
      {"sequence": "CACATT", "binding signal": "1.33 fold enrichment (6-mer frequency, TF over GST control)"},
      {"sequence": "ACCGGA", "binding signal": "2.82 fold enrichment (6-mer frequency, TF over GST control)"},
      {"sequence": "CGGATG", "binding signal": "1.39 fold enrichment (6-mer frequency, TF over GST control)"},
      {"sequence": "ACTTGG", "binding signal": "1.28 fold enrichment (6-mer frequency, TF over GST control)"},
      {"sequence": "GAATTC", "binding signal": "1.38 fold enrichment (6-mer frequency, TF over GST control)"},
      {"sequence": "CGCCGA", "binding signal": "1.34 fold enrichment (6-mer frequency, TF over GST control)"},
      {"sequence": "TGCAAA", "binding signal": "1.13 fold enrichment (6-mer frequency, TF over GST control)"},
      {"sequence": "AAAAAC", "binding signal": "1.22 fold enrichment (6-mer frequency, TF over GST control)"},
      {"sequence": "CTTTCT", "binding signal": "1.63 fold enrichment (6-mer frequency, TF over GST control)"},
      {"sequence": "TGGTCC", "binding signal": "1.19 fold enrichment (6-mer frequency, TF over GST control)"},
      {"sequence": "ATTCAA", "binding signal": "1.38 fold enrichment (6-mer frequency, TF over GST control)"},
      {"sequence": "CTTACA", "binding signal": "1.34 fold enrichment (6-mer frequency, TF over GST control)"},
      {"sequence": "CTTGCA", "binding signal": "1.39 fold enrichment (6-mer frequency, TF over GST control)"},
      {"sequence": "GATATG", "binding signal": "1.09 fold enrichment (6-mer frequency, TF over GST control)"},
      {"sequence": "TCACAT", "binding signal": "1.24 fold enrichment (6-mer frequency, TF over GST control)"},
      {"sequence": "CTGGTC", "binding signal": "1.19 fold enrichment (6-mer frequency, TF over GST control)"},
      {"sequence": "TATTAG", "binding signal": "1 fold enrichment (6-mer frequency, TF over GST control)"},
      {"sequence": "ACGCTG", "binding signal": "1.21 fold enrichment (6-mer frequency, TF over GST control)"},
      {"sequence": "TGTACG", "binding signal": "1.14 fold enrichment (6-mer frequency, TF over GST control)"},
      {"sequence": "CTTTTA", "binding signal": "1.39 fold enrichment (6-mer frequency, TF over GST control)"},
      {"sequence": "CCCCGC", "binding signal": "1.11 fold enrichment (6-mer frequency, TF over GST control)"},
      {"sequence": "TTTCTG", "binding signal": "1.44 fold enrichment (6-mer frequency, TF over GST control)"},
      {"sequence": "GTTTTA", "binding signal": "1.2 fold enrichment (6-mer frequency, TF over GST control)"},
      {"sequence": "CCGATC", "binding signal": "1.17 fold enrichment (6-mer frequency, TF over GST control)"},
      {"sequence": "GCCTTT", "binding signal": "1.29 fold enrichment (6-mer frequency, TF over GST control)"},
      {"sequence": "TTCTTG", "binding signal": "1.56 fold enrichment (6-mer frequency, TF over GST control)"}
    ]}
  ]
}
